According to the supplement of paper PMC11732987, “Enantioselective OTUD7B fragment discovery through chemoproteomics screening and high-throughput optimisation” (Communications Chemistry, 2025):

How the values were obtained:
Assay in all cases: log2 ratio of Biotin-Ahx-Ub-VS probe labelling (fragment/DMSO); higher = less target engagement (more negative = stronger competition), active = hit call of the paper (q ≤ 0.05, log2 ratio ≤ -1)
Conditions in all cases: compound concentration: 200 uM; treatment time: 3 h
USP34 = USP34 (UniProt Q70CQ2)
Sequence of USP34 (Q70CQ2 whole entry, the tested form may be a part): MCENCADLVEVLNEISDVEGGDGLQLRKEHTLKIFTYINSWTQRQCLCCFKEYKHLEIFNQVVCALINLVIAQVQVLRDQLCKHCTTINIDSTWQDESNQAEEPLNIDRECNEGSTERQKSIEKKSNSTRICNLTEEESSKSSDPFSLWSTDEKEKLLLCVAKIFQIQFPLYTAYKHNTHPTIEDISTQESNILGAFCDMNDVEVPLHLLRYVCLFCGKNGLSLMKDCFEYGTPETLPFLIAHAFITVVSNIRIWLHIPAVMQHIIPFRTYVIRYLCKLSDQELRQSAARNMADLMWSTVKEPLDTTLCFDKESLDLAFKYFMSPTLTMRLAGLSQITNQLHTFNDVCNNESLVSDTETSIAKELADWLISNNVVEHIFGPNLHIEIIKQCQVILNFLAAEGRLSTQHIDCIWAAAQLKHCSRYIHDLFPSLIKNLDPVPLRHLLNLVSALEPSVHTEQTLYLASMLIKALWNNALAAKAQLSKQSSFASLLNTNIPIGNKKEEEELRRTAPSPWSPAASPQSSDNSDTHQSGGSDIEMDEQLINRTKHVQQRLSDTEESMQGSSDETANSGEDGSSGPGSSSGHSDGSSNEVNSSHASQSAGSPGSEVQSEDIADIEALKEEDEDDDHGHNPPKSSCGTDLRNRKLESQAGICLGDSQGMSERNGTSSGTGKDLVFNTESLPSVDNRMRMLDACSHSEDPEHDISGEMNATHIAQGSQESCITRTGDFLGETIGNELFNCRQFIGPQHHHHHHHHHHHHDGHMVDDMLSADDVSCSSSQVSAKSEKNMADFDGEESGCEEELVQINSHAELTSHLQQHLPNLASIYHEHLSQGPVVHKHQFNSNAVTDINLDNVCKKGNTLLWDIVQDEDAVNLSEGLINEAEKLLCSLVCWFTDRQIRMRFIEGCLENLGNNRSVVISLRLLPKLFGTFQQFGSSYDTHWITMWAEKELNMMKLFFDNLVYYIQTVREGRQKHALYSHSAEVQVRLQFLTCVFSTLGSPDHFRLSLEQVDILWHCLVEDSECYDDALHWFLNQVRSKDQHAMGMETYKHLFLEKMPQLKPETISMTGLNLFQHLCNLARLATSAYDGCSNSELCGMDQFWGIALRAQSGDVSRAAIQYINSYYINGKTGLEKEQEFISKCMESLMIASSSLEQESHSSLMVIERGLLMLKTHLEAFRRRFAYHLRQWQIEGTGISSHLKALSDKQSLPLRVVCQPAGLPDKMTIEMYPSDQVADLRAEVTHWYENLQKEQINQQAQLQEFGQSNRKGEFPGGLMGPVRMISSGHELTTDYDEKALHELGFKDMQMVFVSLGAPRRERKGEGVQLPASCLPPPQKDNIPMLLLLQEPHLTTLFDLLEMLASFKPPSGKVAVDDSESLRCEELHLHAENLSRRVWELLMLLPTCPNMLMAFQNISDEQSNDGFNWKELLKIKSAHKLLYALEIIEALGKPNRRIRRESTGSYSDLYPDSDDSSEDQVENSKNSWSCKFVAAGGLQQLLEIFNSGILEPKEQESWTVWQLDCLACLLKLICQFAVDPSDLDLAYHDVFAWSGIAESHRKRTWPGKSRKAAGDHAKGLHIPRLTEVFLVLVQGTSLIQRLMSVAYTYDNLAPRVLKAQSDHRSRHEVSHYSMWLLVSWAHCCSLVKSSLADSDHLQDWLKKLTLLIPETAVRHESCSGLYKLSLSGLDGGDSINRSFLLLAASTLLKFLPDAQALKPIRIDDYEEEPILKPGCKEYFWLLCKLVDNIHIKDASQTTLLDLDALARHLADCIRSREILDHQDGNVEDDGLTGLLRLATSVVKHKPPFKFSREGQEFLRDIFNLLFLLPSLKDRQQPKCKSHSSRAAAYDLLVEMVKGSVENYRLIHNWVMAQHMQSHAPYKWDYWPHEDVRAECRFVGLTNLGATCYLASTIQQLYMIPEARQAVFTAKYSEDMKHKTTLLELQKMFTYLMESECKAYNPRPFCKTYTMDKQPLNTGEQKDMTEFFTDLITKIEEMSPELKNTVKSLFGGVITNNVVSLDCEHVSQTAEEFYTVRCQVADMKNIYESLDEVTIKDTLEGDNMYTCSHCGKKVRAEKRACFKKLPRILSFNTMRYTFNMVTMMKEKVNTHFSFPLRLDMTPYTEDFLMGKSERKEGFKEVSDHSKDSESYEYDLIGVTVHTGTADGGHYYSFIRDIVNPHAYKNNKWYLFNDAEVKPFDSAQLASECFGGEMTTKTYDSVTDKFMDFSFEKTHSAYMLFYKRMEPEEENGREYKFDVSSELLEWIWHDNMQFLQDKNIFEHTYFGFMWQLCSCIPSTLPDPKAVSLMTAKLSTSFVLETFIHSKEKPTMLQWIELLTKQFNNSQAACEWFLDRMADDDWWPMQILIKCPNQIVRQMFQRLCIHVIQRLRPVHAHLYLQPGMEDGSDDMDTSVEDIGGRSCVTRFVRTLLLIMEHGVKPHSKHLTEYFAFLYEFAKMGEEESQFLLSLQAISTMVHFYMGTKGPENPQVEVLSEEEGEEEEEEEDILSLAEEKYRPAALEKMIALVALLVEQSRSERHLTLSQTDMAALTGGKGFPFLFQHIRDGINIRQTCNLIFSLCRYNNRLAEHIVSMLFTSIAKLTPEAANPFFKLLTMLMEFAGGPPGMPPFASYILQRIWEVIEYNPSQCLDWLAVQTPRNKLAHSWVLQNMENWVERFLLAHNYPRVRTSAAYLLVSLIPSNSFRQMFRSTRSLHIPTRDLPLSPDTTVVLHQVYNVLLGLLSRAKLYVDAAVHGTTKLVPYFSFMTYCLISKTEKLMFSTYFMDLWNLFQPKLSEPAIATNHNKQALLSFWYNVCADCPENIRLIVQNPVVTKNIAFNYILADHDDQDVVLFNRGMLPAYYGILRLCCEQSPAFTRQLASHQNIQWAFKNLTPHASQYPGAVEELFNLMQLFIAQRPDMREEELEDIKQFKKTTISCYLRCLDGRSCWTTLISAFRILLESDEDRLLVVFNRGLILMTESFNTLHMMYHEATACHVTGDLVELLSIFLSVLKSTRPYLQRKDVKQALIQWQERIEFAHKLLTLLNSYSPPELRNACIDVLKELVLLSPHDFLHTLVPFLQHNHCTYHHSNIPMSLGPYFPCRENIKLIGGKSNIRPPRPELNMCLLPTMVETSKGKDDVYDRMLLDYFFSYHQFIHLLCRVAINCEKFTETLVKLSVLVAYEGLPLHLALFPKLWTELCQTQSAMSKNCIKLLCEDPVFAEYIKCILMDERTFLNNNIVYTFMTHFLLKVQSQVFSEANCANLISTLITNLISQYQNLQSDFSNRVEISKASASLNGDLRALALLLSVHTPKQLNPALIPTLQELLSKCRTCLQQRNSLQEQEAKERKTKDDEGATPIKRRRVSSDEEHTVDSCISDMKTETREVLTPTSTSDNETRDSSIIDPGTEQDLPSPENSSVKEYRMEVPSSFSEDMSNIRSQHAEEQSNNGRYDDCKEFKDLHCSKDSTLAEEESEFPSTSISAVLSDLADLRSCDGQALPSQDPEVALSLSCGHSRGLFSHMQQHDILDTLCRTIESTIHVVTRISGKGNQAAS
Outline: (§1)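 The table lists average log2 ratios of fragment over vehicle, from an unpaired t-test on global-median-normalised Spectronaut label-free quantities. Proteins with ≥2 unique peptides were used. Samples were HEK293T lysate (495 µg) treated in triplicate with fragment at 200 µM or vehicle for 3 h, then with Biotin-Ahx-Ub-VS (0.5 µM final) for 1 h, with labelled DUBs NeutrAvidin-enriched and run by diaPASEF LC-MS/MS.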

USP36 = target: T1, USP36 (UniProt Q9P275)
T1 sequence (whole entry): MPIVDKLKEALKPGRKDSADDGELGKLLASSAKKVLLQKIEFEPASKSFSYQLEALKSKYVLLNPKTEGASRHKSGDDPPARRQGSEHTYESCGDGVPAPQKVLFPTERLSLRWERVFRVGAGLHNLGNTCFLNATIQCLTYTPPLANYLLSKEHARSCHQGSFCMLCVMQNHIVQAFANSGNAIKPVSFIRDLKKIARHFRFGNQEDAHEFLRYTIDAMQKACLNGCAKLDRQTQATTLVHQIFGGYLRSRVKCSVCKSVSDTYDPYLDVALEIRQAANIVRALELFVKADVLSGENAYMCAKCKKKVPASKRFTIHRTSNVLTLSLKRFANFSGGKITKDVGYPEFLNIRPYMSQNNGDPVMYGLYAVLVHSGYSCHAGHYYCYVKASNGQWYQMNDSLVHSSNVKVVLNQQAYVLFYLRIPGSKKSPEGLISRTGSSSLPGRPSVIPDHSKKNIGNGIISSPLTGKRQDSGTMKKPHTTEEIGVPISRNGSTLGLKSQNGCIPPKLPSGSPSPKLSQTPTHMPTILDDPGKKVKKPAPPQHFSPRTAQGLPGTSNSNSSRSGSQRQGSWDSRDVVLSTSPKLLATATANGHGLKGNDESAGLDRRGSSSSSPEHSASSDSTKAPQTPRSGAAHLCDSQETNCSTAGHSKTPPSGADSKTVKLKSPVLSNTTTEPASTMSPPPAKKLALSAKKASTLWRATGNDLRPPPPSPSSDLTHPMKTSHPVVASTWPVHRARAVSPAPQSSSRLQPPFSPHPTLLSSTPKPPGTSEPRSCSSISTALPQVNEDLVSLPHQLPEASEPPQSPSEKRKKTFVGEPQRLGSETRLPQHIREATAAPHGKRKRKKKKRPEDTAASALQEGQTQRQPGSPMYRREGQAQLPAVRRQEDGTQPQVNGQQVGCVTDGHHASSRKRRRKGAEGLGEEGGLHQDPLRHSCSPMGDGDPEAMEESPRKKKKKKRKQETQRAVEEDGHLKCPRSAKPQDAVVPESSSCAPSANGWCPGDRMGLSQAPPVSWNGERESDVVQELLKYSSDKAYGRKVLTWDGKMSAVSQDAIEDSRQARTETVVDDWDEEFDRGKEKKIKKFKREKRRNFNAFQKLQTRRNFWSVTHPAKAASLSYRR
Outline: as §1

USP38 = target: T2, USP38 (UniProt Q8NB14)
T2 sequence (whole entry): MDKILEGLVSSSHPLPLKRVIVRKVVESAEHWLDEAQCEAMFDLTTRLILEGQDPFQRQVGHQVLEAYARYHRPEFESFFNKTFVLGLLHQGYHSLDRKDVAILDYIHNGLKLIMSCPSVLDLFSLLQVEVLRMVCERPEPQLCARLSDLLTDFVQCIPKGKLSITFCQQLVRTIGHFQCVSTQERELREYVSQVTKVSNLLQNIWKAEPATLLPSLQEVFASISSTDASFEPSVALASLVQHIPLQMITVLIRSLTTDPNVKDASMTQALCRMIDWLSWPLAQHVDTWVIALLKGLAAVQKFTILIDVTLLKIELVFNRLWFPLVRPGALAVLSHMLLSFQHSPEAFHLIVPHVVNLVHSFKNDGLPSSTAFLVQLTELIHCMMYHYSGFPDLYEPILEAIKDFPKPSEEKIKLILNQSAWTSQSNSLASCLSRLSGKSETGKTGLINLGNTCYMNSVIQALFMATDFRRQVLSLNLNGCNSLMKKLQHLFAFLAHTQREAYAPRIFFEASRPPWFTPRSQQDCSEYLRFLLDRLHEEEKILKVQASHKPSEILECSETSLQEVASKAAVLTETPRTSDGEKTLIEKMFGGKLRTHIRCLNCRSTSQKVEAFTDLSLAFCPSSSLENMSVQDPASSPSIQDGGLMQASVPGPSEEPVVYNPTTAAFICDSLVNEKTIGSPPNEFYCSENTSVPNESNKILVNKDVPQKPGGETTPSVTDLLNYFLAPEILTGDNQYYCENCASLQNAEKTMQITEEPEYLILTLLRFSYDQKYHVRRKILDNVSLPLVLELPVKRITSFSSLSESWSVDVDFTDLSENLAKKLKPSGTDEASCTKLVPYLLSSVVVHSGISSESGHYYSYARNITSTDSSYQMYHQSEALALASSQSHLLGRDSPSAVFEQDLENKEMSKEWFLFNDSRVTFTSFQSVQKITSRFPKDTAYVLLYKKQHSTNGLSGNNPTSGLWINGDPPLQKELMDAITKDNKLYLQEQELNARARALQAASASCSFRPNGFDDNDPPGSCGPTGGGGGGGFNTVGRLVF
Outline: as §1

USP39 = target: T3, USP39 (UniProt Q53GS9)
T3 sequence (whole entry): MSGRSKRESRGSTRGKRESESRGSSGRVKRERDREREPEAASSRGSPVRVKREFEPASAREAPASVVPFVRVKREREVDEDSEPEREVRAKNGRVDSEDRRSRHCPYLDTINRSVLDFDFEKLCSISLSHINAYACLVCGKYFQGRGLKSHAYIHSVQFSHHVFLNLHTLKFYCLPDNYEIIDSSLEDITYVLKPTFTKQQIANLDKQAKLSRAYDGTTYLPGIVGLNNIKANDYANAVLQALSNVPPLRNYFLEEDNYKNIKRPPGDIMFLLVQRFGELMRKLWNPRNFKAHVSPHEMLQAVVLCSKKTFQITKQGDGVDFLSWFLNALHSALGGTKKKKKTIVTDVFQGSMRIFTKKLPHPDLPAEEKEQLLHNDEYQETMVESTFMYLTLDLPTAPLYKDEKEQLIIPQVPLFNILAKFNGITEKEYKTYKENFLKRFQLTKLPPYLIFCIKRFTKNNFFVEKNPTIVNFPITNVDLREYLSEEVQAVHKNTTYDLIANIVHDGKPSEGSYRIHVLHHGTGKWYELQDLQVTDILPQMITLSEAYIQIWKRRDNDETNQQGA
Outline: as §1

USP4 = target: T4, USP4 (UniProt Q13107)
T4 sequence (whole entry): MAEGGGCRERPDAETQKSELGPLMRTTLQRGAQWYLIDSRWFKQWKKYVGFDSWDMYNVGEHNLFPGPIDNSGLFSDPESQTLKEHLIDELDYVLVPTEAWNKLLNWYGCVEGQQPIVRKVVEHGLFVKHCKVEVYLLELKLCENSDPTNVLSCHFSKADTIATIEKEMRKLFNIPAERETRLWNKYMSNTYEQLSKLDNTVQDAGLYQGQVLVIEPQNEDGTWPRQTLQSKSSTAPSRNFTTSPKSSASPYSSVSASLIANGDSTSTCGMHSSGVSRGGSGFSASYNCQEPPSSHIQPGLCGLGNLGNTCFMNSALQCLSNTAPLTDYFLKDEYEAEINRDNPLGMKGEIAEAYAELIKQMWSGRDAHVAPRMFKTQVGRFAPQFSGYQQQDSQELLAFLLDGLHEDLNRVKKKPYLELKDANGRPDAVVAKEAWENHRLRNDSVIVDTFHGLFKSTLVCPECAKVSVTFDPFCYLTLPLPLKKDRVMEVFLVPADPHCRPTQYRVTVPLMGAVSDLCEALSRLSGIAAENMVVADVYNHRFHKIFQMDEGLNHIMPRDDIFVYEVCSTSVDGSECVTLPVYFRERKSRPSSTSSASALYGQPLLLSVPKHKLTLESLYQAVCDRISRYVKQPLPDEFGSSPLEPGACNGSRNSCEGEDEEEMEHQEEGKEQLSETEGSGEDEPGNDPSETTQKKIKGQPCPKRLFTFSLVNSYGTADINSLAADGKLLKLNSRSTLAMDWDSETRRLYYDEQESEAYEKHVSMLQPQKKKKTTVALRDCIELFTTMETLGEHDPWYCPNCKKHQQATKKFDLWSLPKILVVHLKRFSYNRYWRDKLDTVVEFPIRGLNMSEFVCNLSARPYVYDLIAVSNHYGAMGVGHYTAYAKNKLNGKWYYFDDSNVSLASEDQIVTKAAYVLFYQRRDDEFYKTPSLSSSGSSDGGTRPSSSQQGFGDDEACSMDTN
Outline: as §1

Measured: log2 ratio of Biotin-Ahx-Ub-VS probe labelling

O=C(CCl)N1CCOC(c2cccc(F)c2)C1 (stereo not given)
inactive: USP34 -0.575 | USP36 -0.337 | USP38 -0.131 | USP39 -0.0268 | USP4 -0.344
